The record followed here is PubChem BioAssay.

Assay [1] is described as follows: antimalarial activity against Dd2 strain (AID 2302;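 active = growth inhibition above 50% at the single 2 µM test dose, taken to imply half-maximal potency below 2 µM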;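 note: 0% = DMSO untreated growth and 100% = chloroquine plus artemisinin killed control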). The following applies: P. falciparum Dd2 in RBCs, LDH growth readout, 72 h; at 2 µM; active compounds read high.
A short description of assay [2]: HepG2 cytotoxicity, primary screen, cytotoxicity control for P. falciparum antimalarial project, cell-based, ATP luminescence (AID 2303;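 active = inhibition above 50%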;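 note: 0% = DMSO wells and 100% = digitonin-killed cells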). The note with it: HepG2 viability, 24-48 h, at 10 µM, active compounds read high.
Assay [3] concerns the target L-lactate dehydrogenase (Plasmodium falciparum (isolate CDC / Honduras)) (UniProt Q27743). Briefly: PfLDH activity inhibition – cell lysate, 3D7 strain, counter-screen for P. falciparum growth inhibition project (AID 2304).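 Note: 0% = vehicle and 100% = reference inhibitor.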 The note with it: P. falciparum 3D7 crude extract, LDH APAD/NBT absorbance; at 2 µM; active compounds read high.
Assay [4] can be described thus: inhibition of 3D7 malaria parasite growth – strain 3D7 (AID 2306).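 Note: 0% = DMSO wells and 100% = chloroquine plus artemisinin control wells.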 The following applies: P. falciparum 3D7 erythrocytic growth, LDH absorbance, 72 h; at 2 µM; active compounds read high.
The target of assay [5] is Calcium-dependent protein kinase 1 (Plasmodium falciparum (isolate 3D7)) (UniProt P62344). In words: PfCDPK1 kinase inhibitors, biochemical, TCAMS library (AID 1159585; cut-off not given, nearly all actives have IC50 up to about 0.98 µM;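 note: inhibitors leave more ATP so luminescence rises with inhibition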). The note with it: recombinant PfCDPK1, Kinase-Glo ATP depletion luminescence.
Calcium-dependent protein kinase 1 (Plasmodium falciparum (isolate 3D7)), sequence (P62344 whole entry, looked up): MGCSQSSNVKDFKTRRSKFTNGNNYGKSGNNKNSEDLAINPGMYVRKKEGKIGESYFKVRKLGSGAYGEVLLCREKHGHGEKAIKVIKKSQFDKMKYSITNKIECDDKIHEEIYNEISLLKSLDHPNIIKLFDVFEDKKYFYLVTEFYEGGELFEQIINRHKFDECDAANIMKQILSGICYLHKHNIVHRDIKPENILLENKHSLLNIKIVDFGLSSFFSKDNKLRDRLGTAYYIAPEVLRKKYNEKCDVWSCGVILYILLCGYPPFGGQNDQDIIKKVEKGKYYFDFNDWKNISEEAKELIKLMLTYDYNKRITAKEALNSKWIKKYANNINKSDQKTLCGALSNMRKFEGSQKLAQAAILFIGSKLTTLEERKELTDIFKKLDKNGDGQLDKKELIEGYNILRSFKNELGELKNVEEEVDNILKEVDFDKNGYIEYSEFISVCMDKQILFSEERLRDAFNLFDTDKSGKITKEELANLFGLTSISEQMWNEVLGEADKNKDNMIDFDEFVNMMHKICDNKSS
Assay [6] addresses Plasmodium falciparum protein kinase 6 (PK6, PF3D7_1337100) (UniProt Q8IDW1). Briefly: PfPK6 kinase inhibitors, biochemical, TCAMS library (AID 1159586). The following applies: recombinant PfPK6, Kinase-Glo ATP depletion luminescence.
The target in assay [7] is Protein kinase 7 (PK7), Plasmodium falciparum 3D7 (PF3D7_0213400) (UniProt Q7YTF7). Briefly: inhibition of Plasmodium PK7 catalytic activity – biochemical, TCAMS antimalarial set, Kinase-Glo luminescence (AID 1159587). The following applies: recombinant PfPK7, Kinase-Glo ATP depletion luminescence.
Protein kinase 7 (PK7), Plasmodium falciparum 3D7 (PF3D7_0213400), sequence (Q7YTF7 1-343): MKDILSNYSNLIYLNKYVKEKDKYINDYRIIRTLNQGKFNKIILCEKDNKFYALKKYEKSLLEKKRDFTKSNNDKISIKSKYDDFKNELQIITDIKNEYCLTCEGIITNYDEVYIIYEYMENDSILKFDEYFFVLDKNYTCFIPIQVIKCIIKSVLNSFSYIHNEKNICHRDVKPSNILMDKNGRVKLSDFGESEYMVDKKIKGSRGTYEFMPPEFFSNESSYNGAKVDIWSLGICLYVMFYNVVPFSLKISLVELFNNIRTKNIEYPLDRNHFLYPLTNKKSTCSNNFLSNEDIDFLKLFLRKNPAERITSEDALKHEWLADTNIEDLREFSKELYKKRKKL
The target of assay [8] is Calcium-dependent protein kinase 4 (Plasmodium falciparum (isolate 3D7)) (UniProt Q8IBS5). Briefly: PfCDPK4 kinase inhibitors, biochemical, TCAMS library (AID 1159588; cut-off not given, nearly all actives have IC50 up to about 0.91 µM). The note with it: recombinant PfCDPK4, Kinase-Glo ATP depletion luminescence.
Calcium-dependent protein kinase 4 (Plasmodium falciparum (isolate 3D7)), sequence (Q8IBS5 whole entry, looked up): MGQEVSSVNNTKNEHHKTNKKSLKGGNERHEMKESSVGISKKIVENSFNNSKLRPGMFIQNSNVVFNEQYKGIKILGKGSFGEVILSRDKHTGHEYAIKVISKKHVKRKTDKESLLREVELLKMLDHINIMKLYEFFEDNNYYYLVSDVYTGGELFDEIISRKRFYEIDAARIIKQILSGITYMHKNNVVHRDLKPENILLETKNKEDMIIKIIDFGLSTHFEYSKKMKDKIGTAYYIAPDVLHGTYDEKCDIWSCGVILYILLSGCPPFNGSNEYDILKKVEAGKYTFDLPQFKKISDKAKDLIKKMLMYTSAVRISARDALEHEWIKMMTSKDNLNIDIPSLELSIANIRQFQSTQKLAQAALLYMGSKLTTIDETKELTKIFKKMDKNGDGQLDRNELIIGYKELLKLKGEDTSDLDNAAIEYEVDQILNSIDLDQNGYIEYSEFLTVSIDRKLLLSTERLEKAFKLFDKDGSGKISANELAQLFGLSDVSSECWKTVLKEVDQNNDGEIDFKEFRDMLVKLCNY

Unmarked numbers belong to inactive results. For some of these results: Entries with a potency or affinity are not part of this list. Activity calls are given as the source filed them. Unless noted, the rule behind the calls is not given here.

L-lactate dehydrogenase (Plasmodium falciparum (isolate CDC / Honduras)), sequence (Q27743 whole entry, looked up): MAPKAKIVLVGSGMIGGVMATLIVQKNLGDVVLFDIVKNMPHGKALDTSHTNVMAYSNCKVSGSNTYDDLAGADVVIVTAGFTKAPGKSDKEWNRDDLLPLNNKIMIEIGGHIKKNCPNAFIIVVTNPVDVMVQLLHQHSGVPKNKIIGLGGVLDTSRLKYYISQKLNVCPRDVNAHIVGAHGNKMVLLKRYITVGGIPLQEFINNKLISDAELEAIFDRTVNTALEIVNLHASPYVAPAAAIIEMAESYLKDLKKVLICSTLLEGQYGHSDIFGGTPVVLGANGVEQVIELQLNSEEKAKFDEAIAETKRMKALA
Plasmodium falciparum protein kinase 6 (PK6, PF3D7_1337100), sequence (Q8IDW1 1-305): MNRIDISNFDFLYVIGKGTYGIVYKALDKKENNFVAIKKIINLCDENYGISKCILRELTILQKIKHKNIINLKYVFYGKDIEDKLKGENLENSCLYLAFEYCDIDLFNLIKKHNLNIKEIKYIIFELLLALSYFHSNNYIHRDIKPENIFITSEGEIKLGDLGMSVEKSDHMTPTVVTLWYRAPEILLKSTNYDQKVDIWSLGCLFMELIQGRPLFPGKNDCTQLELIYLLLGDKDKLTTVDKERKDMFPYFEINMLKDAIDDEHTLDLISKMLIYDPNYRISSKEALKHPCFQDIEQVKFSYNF

As for `COc1ccccc1-c1csc(C(=O)NCC2CCN(Cc3ccc(C(C)(C)C)cc3)C2)c1` (stereo not given), the growth inhibition in assay [1] was 11%; in assay [4], 93% (active). Besides, the inhibition in assay [2] was 29%; in assay [3], 0%. In addition, the outcome in assay [5], in assay [6], in assay [7] and in assay [8] was inactive.
As to `COc1cc2nc(N(C)Cc3cc4c(Cl)cccc4s3)nc(N)c2cc1OC`, the growth inhibition is 27% in assay [1] and 90% (active) in assay [4]. Also, the inhibition is 32% in assay [2] and 4% in assay [3]. Further, the result in assay [5], in assay [6], in assay [7] and in assay [8] was inactive.
`Cc1nnsc1C(=O)Nc1cccc(-c2cccc(-c3nc4ccc(C(F)(F)F)cc4[nH]3)c2)c1`: the growth inhibition in assay [1] is 100% (active); in assay [4], 101% (active). Besides, the inhibition in assay [2] was 70% (active); in assay [3], 1%. Besides, the result in assay [5], in assay [6], in assay [7] and in assay [8] was inactive.
For the molecule `CC(=O)CCc1ccc(OCCN(Cc2ccccc2C(F)(F)F)c2ccc(C#N)c(C(F)(F)F)c2)cc1`, the results for the growth inhibition in assay [1] and in assay [4] were 87% (active) and 100% (active), respectively. The inhibition in assay [2] was 14%; in assay [3], 0%. The result in assay [5], in assay [6], in assay [7] and in assay [8] was inactive.
Take `CC(C)OCCCNC(=O)c1nc(-c2cccc(C(F)(F)F)c2)sc1C(C)C`: the values for the growth inhibition in assay [1] and in assay [4] were 34% and 94% (active), respectively. Further, the inhibition in assay [2] was -7%; in assay [3], -8%. For the same molecule, the result in assay [5], in assay [6], in assay [7] and in assay [8] was inactive.
As to `O=[N+]([O-])c1cccc(-n2nc(NCc3ccc(Cl)cc3)nc2-c2ccc(F)c(C(F)(F)F)c2)c1`, the growth inhibition in assay [1] is 93% (active); in assay [4] it was 98% (active). In addition, the inhibition in assay [2] was 6%; in assay [3], -3%. The result in assay [5], in assay [6], in assay [7] and in assay [8] was inactive.
Regarding `O=C(Nc1ccc(Cl)cc1)c1cccc(CN2CCCN(Cc3cccc(O)c3)CC2)c1`, the values for the growth inhibition in assay [1] and in assay [4] were 43% and 98% (active), respectively. Besides, the figures for the inhibition in assay [2] and in assay [3] were 14% and 3%, respectively. The result in assay [5], in assay [6], in assay [7] and in assay [8] was inactive.
On to `COc1ccc(-c2cc(C(F)(F)F)n3ncc(C(=O)Nc4cc(C)ccc4O)c3n2)cc1OC`, for which the growth inhibition in assay [1] and in assay [4] was 100% (active) throughout. Further, the inhibition is 2% in assay [2] and 0% in assay [3]. The result in assay [5], in assay [6], in assay [7] and in assay [8] was inactive.
In the case of `O=C(NC(=O)c1ccccc1)NC1CCN(c2ccnc3cc(Cl)ccc23)C1` (stereo not given), the growth inhibition was 99% (active) in assay [1] and 101% (active) in assay [4]. Also, the figures for the inhibition in assay [2] and in assay [3] were 32% and -2%, respectively. The result in assay [5], in assay [6], in assay [7] and in assay [8] was inactive.
For the molecule `N#Cc1cccc(C(=O)N2CCOC(CCN3CCC(c4ccccc4)CC3)(c3ccc(Cl)c(Cl)c3)C2)c1` (stereo not given), the growth inhibition in assay [1] was 49%; in assay [4], 87% (active). Moreover, the inhibition was 51% (active) in assay [2] and 0% in assay [3]. The result in assay [5], in assay [6], in assay [7] and in assay [8] was inactive.
`O=C(c1cccc(COc2ccc3c(c2)CCN(C2CCCC2)CC3)c1)N1CCN(c2ccncc2)CC1`: the growth inhibition in assay [1] was 35%; in assay [4], 100% (active). The inhibition in assay [2] was 49%; in assay [3], -8%. Moreover, the outcome in assay [5], in assay [6], in assay [7] and in assay [8] was inactive.
For `CCCCCCn1c2c(c(=N)c3c1CCC3)CCC2`, the growth inhibition in assay [1] was 83% (active); in assay [4] it was 97% (active). The figures for the inhibition in assay [2] and in assay [3] were 32% and -3%, respectively. Moreover, the outcome in assay [5], in assay [6], in assay [7] and in assay [8] was inactive.
With `CC(CNC(=O)[C@H]1CNCCN1C(=O)CCCc1ccccc1)c1ccccc1` (stereo not given in full), the growth inhibition in assay [1] is 1%; in assay [4], 94% (active). Also, the inhibition in assay [2] is 12%; in assay [3] it was 3%. The outcome in assay [5], in assay [6], in assay [7] and in assay [8] was inactive.
As to `CCNc1cc(C(=O)N[C@@H](Cc2ccccc2)[C@H](O)CNC(CC)c2cccc(Cl)c2)cc(N2CCCCS2(=O)=O)c1` (stereo not given in full), the results for the growth inhibition in assay [1] and in assay [4] were 98% (active) and 100% (active), respectively. Further, the inhibition in assay [2] is 12%; in assay [3], -2%. For the same molecule, the outcome in assay [5], in assay [6], in assay [7] and in assay [8] was inactive.
Turning to `N#Cc1ccc(N[C@@H](CC2CCCCC2)C(=O)NCc2cc(Cl)cc(Cl)c2)c2ccccc12`, the growth inhibition is 88% (active) in assay [1] and 94% (active) in assay [4]. In addition, the inhibition is 34% in assay [2] and 0% in assay [3]. For the same molecule, the outcome in assay [5], in assay [6], in assay [7] and in assay [8] was inactive.
Turning to `Cc1ccc(-c2nc3ccc(C(=O)NC4CCN(Cc5ccccc5)CC4)cc3[nH]2)cc1`, the growth inhibition in assay [1] is 53% (active); in assay [4], 100% (active). In addition, the results for the inhibition in assay [2] and in assay [3] were 20% and -4%, respectively. The result in assay [5], in assay [6], in assay [7] and in assay [8] was inactive.
Take `COc1cc(C(=O)NC2CC(C)(C)N(C)C(C)(C)C2)ccc1-c1nc2cc(Cl)c(Cl)cc2[nH]1`: the growth inhibition in assay [1] is 99% (active); in assay [4], 100% (active). In addition, the inhibition in assay [2] is 69% (active); in assay [3], 5%. Also, the outcome in assay [5], in assay [6], in assay [7] and in assay [8] was inactive.
Regarding `Oc1ccc(CCNc2nc(NCc3cccc(-c4cc(C(F)(F)F)ccc4Cl)c3)nc(N3CCNCC3)n2)cc1`, the growth inhibition in assay [1] was 8%; in assay [4], 90% (active). In addition, the inhibition was 33% in assay [2] and 0% in assay [3]. Moreover, the result in assay [5], in assay [6], in assay [7] and in assay [8] was inactive.
In the case of `CCCCCN1C(=O)N(c2ccc(Cl)c(Cl)c2)C(N(O)C(=O)Nc2ccc(Cl)c(Cl)c2)C1(C)C` (stereo not given), the growth inhibition is 99% (active) in assay [1] and 94% (active) in assay [4]. Also, the inhibition is -2% in assay [2] and 6% in assay [3]. Further, the result in assay [5], in assay [6], in assay [7] and in assay [8] was inactive.
As for `COc1cc(Nc2ncnc3cc(OC)c(OC)cc23)cc([N+](=O)[O-])c1`, the growth inhibition in assay [1] was 6%; in assay [4], 97% (active). Further, the inhibition in assay [2] and in assay [3] was 8% throughout. In addition, the result in assay [5], in assay [6], in assay [7] and in assay [8] was inactive.
